PME-1 primary: PME-1 (human) inhibition; AID 2130; inhibition, % at 5.9 µM; recombinant PME-1, FP-Rh probe fluorescence polarization; actives 0.53% (n = 320,000); Q9Y570;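 active = inhibition above the campaign mean of all compounds plus 3 SD, cut at about 26% in these data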;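 also: competitive labeling of PME-1 active site by serine hydrolase directed probe; inhibitors block probe labeling so polarization falls and inhibition rises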
LYPLA1 inh: blocks human lysophospholipase 1, a PME1 counter-screen | O75608 | recombinant LYPLA1, FP-Rh probe fluorescence polarization | inhibition, % at 5.9 µM | actives 0.16% (n = 320,000) | AID 2174;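 active = inhibition above the mean of all tested compounds plus 3 SD, set per campaign, cut at about 14% in these data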;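 also: inhibitors block serine hydrolase probe labeling of LYPLA1 so polarization falls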
Target sequence (O75608 whole entry, looked up): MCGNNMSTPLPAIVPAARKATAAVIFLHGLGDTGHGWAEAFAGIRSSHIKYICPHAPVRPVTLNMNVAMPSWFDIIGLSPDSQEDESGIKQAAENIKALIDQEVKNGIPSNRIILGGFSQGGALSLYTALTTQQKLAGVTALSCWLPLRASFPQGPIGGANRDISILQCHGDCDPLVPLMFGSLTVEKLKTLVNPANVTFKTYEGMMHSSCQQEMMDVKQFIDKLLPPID
GSTO1 inh: GSTO1 inhibition, counter-screen for RBBP9 inhibitors; P78417; recombinant GSTO1, activity-based probe fluorescence polarization; inhibition, % at 5.96 µM; actives 1.1% (n = 300,000); AID 1974;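 active = inhibition above the campaign mean inhibition plus 3 SD, cut at about 35% in these data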
Target sequence (P78417 whole entry, looked up): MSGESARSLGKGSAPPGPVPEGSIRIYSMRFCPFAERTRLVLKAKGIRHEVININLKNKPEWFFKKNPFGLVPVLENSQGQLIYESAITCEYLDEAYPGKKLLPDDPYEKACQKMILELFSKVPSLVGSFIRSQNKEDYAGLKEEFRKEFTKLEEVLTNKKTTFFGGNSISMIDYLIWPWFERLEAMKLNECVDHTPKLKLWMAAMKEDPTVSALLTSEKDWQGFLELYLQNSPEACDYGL
Fam108B inh: Fam108B inhibition, counter-screen for RBBP9 inhibitors; inhibition, % at 9.51 µM; AID 1947; actives 0.33% (n = 300,000); recombinant Fam108B, FP-Rh probe fluorescence polarization;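 active = inhibition above the screen mean inhibition plus 3 SD, computed separately per campaign, cut at about 18% in these data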;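 also: inhibitors lower polarization as less probe binds the enzyme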
LYPLA2 counter: blocks human lysophospholipase 2, a PME1 counter-screen; O95372; inhibition, % at 5.9 µM; recombinant LYPLA2, FP-Rh probe fluorescence polarization; AID 2177; actives 0.38% (n = 320,000);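 active = inhibition above the screen-wide mean plus 3 SD, limit set per campaign, cut at about 26% in these data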
PAD4 FP inh: PAD4 (human) enzyme inhibition | recombinant PAD4, RCA probe fluorescence polarization | inhibition, % at 6.36 µM | Q9UM07 | actives 0.41% (n = 330,000) | AID 485272;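 active = percent inhibition above a cutoff equal to the mean of all tested compounds plus 3 SD, cut at about 15% in these data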
GSTO1 confirm: confirmation of human GSTO1 inhibitors; shares compounds with GSTO1 inh; actives 54% (n = 2,400); inhibition, % at 5.96 µM; recombinant GSTO1, probe fluorescence polarization;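 active = inhibition above the primary screen's cutoff, its mean inhibition plus 3 SD, cut at about 35% in these data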;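 also: loss of polarization as inhibitors block binding of rhodamine sulfonate ester activity probe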
GSTO1 ABPP inh: blocks recombinant human glutathione S-transferase omega 1; shares compounds with GSTO1 inh; recombinant GSTO1, gel ABPP SE-Rh probe fluorescence; inhibition, % at 1 µM; actives 30% (n = 130); AID 463110;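 active = inhibition of the enzyme GSTO1 above about 75%, limit read from the data; inactive = inhibition below that limit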
Numbers stand for hits; . = inactive; / = not tested or not shown. An excerpt weighted towards active compounds, which were near 1.8% of everything screened.

SMILES | PME-1 primary | LYPLA1 inh | GSTO1 inh | Fam108B inh | LYPLA2 counter | PAD4 FP inh | GSTO1 confirm | others
O=C1C=C(NCCN2CCOCC2)C(=O)c2cnccc21 | . | . | 84 | . | . | 41 | 82
COC/C=C/C1=CC2=CC(=O)C(C)(OC(=O)c3cnc4ccccc4n3)C(=O)C2=CN1CCc1c[nH]c2ccccc12 (stereo not drawn) | . | . | 45.4 | . | . | . | .
CC12CCC(C(=O)N(CC3CO3)C1=O)C2(C)C (stereo not drawn) | . | . | 61 | . | . | . | 77 | GSTO1 ABPP inh=.
CCOC(=O)c1ccc2c(c1)C1C=CCC1C(C(=O)OCC)N2 (stereo not drawn) | . | . | . | . | . | . | /
COc1cccc2[nH]c(C(=O)NC(C)c3ccccc3)cc12 (stereo not drawn) | . | . | . | . | . | . | /
N#C/C(=C\c1ccc(O)c(O)c1)C(=O)Nc1cccc2ncccc12 | 28 | . | 56 | . | . | . | .
CCCCC[n+]1ccn(C2=C([O-])c3ccccc3C(=O)/C2=N\S(=O)(=O)c2ccccc2)c1 | . | . | 75 | . | . | . | 59
Cc1nc(-n2nnc3ccccc32)c2c3c(sc2n1)CCCC3 | . | . | 127 | . | . | . | .
Cc1cc2c(cc1S(=O)(=O)CCC(=O)N(C)Cc1ccccc1)OCC(=O)N2 | . | . | . | . | . | . | /
O=C(O)C1Cc2ccccc2CN1C(=O)CCl (stereo not drawn) | . | . | 70 | . | . | . | 98 | GSTO1 ABPP inh=82
Cc1ccc(NC2=C(N3CCOCC3)C(=O)c3ccccc3C2=O)cc1 | . | . | 48.0 | . | . | . | .
COc1ccc(NC(=O)Cc2nnc(SCC(=O)Nc3ccc(F)cc3)n2C)cc1 | . | . | . | . | . | . | /
Cc1ccccc1N(Cc1cc(=O)[nH]c2ccccc12)C(=O)CCl | . | . | 74 | . | . | . | 75 | GSTO1 ABPP inh=.
COc1ccc(N2C(=O)c3ccccc3C(C)(C)C2=O)cc1 | . | . | . | . | . | . | /
Cc1ccc(S(=O)(=O)NCc2ccc3c(c2)cc(C)n3C)cc1 | . | . | . | . | . | . | /
Cc1[nH]c2ccccc2c1C(=O)COC(=O)c1ccc([N+](=O)[O-])s1 | . | . | 52 | . | . | . | .
COc1cc(NCCCCCCCN)c2ncccc2c1 | . | . | 46 | . | . | 27 | 60
CC(=O)NC1=C(N(C)C2CCS(=O)(=O)C2)C(=O)c2ccccc2C1=O (stereo not drawn) | . | . | 38 | . | . | . | .
Cc1ccc(NC(=O)CN2C(=O)S/C(=C\c3ccc(-c4cccc(C(=O)O)c4C)o3)C2=O)cc1 | . | . | . | . | . | . | /
COc1cccc(CN(C)CC(=O)Nc2c(C)cccc2C(C)C)c1 | . | . | . | . | . | . | /
Cc1cc(C)cc(-n2c(C)cc(C(=O)CSc3nnnn3C)c2C)c1 | . | . | 48.6 | . | . | . | 43.1
CC(C)(C)C(=O)NC(c1ccccc1)c1c(O)ccc2ccccc12 (stereo not drawn) | . | . | 52.7 | . | . | . | .
Cc1ccc(NC(=O)CN2C(=O)S/C(=C\c3cc(C)n(C)c3C)C2=O)cc1 | . | . | . | . | . | . | /
O=C(C1CCCN(c2ncnc3c2nc2n3CCCCC2)C1)N1CCN(c2ccc(Cl)cc2)CC1 (stereo not drawn) | . | . | . | . | . | . | /
CN(C)c1ccc(N=Cc2ccco2)cc1 | . | . | 73.4 | . | . | 20.5 | .
SMILES | PME-1 primary | LYPLA1 inh | GSTO1 inh | Fam108B inh | LYPLA2 counter | PAD4 FP inh | GSTO1 confirm | others
O=C(NC1CCCCC1)C(c1cccnc1)N(C(=O)CCl)c1ccc(F)cc1 (stereo not drawn) | . | . | 95 | . | . | . | 97 | GSTO1 ABPP inh=82
O=C(N/N=C/c1c[nH]c2ccccc12)c1ccc(O)c(O)c1 | . | . | 40 | . | . | . | .
COc1ccc(Cc2nnc(NC(=O)c3ccccc3F)s2)cc1OC | . | . | . | . | . | . | /
CCOC(=O)c1c(C)oc2c1C(=O)c1ccccc1C2=O | . | . | 66 | . | . | . | 64
COc1ccc2c(c1)CC/C(=C\Nc1ccc3c(c1)OCO3)C2=O | 32 | . | 69 | . | . | . | 62
CCCCc1sc(-c2c(C#N)c(N)nc3c2CCCCC3)cc1[N+](=O)[O-] | . | . | . | . | . | . | /
CCC(C)(C)NC(=O)CN(CC1CCCO1)C(=O)CNS(=O)(=O)c1ccccc1 (stereo not drawn) | . | . | . | . | . | . | /
Cc1cccc(C)c1NC(=O)CNc1ncnc2sc(C)c(C)c12 | . | . | . | . | . | . | /
Cc1cc2nc(CCl)cc(=O)n2[nH]1 | . | . | 104 | . | . | . | 93 | GSTO1 ABPP inh=.
CC1CCC(NC(=O)CCS(=O)(=O)c2ccc3c(c2)NC(=O)CS3)CC1 (stereo not drawn) | . | . | . | . | . | . | /
COCCCNc1nc2c(-c3ccc(Cl)cc3)nnn2c2ccccc12 | . | . | . | . | . | . | /
Cc1cc(=O)oc(C)c1C(=O)O | . | . | . | . | . | . | /
CCOC(=O)CNC(=O)Cn1cnc2ccc(S(=O)(=O)N3CCC(C)CC3)cc2c1=O | . | . | . | . | . | . | /
NC1=NC[C@H](c2ccccc2)N1CCc1cccc(F)c1 | . | . | . | . | . | . | /
CCOC(=O)NC1(NC2CCCCC2)Oc2ccccc2O1 | . | . | 52 | . | . | . | .
CCN(CC(=O)Nc1c(F)cccc1F)C(=O)/C=C/c1ccc2ccccc2n1 | . | . | 62 | . | . | . | .
Nc1c(C(=O)NCc2ccco2)sc2nc3c(cc12)C(=O)CCC3 | . | . | 47.5 | . | . | . | .
CCOc1ncccc1C(=O)OCC(=O)Nc1cc(S(=O)(=O)N2CCOCC2)ccc1C | . | . | . | . | . | . | /
Cc1ccc(C)c(S(=O)(=O)Nc2ccc(O)c3ccccc23)c1 | . | . | 53 | . | . | . | .
COCCCNC(=O)CN1C(=O)/C(=C/c2ccccc2)Sc2ccccc21 | . | . | . | . | . | . | /
Cc1nc2ccccc2c(=O)n1/N=C/c1ccc(O)c(O)c1O | . | . | 71 | . | . | . | .
CCOC(=O)Oc1ccc(/C=C2\N=C(C)OC2=O)cc1 | . | . | . | . | . | . | /
CCN(CC)c1ccc(C=Nc2ccc(C)cc2C)c(O)c1 | . | . | . | . | . | . | /
CC(C)OCCCNC(=O)c1cc(-c2cccnc2)nc2ccccc12 | . | . | . | . | . | . | /
Cc1ccc(S(=O)(=O)N2CCC(C(=O)NC3CC(C)(C)NC(C)(C)C3)CC2)cc1C | . | . | . | . | . | . | /
CCOc1ccc(C2C(C(=O)/C=C/c3ccco3)=C(O)C(=O)N2CCN2CCOCC2)cc1OC (stereo not drawn) | . | . | 38.4 | . | . | . | .
CCOc1ccccc1-c1nc(SCC(=O)O)n[nH]1 | . | . | . | . | . | . | /
COCCn1c(=NC(=O)CN2C(=O)CCC2=O)sc2cc(S(N)(=O)=O)ccc21 | . | . | . | . | . | . | /
O=C(OCc1ccc(F)cc1)c1cc(S(=O)(=O)N2CCCCC2)ccc1N1CCOCC1 | . | . | . | . | . | . | /

Compound activity deposited in PubChem by The Scripps Research Institute Molecular Screening Center.
